# KCNQ2 block = inhibitors of rat KCNQ2 potassium channel; O88943; CHO-K1 KCNQ2, FluxOR thallium flux, 20 min; stronger effect = lower value; B-score at 10 µM; 310,000 tested, 1.1% active; AID 2156;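 active = fluorescence ratio B-score at most minus 3 library SDs, with starting brightness B-score within 2 library SDs, cut at about -5.5 in these data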
# Target sequence (O88943 whole entry, looked up): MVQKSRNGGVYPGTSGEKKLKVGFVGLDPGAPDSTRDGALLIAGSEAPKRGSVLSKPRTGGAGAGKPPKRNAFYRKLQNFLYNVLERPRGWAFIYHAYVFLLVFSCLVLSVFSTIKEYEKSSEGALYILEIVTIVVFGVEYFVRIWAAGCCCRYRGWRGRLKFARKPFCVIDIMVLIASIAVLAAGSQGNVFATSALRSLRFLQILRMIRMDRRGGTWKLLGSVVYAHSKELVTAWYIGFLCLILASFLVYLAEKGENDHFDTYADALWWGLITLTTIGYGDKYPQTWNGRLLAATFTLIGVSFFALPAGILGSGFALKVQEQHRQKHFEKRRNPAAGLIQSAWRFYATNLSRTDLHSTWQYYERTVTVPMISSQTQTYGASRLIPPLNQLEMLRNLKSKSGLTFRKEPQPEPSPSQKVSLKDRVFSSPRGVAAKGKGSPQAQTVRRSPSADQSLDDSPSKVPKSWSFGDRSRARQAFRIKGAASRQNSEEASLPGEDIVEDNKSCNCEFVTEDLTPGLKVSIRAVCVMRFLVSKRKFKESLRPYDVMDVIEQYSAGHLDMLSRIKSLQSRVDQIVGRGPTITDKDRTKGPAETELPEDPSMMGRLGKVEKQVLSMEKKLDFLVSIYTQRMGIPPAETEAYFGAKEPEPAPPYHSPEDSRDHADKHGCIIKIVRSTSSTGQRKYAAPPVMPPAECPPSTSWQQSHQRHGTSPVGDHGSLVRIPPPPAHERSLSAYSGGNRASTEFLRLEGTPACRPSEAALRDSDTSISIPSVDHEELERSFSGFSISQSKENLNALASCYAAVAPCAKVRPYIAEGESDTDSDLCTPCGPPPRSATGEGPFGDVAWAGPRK
# KCNQ2 enhance = enhances the rat KCNQ2 potassium channel; CHO-K1 KCNQ2, FluxOR thallium flux fluorescence; stronger effect = higher value; 310,000 tested, 0.54% active; AID 2239; B-score at 10 µM; O88943;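 active = fluorescence ratio B-score at least 3 SD of library B-scores, with initial fluorescence B-score within 3 of them, cut at about 5.3 in these data; same plate scores as AID 2156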;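 note: B-score of peak minus minimum over baseline fluorescence ratio after K+ and Tl+ stimulus; positive B-score means potentiation of KCNQ2 with more thallium influx and brighter signal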
# Kir21 confirm = confirmation of mouse Kir2.1 potassium channel inhibitors | shares compounds with KCNQ2 enhance | Kir2.1-expressing cells, FluxOR thallium flux fluorescence; stronger effect = lower value | Tl flux remaining, % of negative control (stronger effect = lower value), % at 10 µM | 2,300 tested, 41% active | AID 2032;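 active = Primary-screen hit whose thallium flux fell at least 3 control SD below untreated wells in both duplicates, with normal baseline fluorescence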;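 note: 0% = blank wells without stimulus and 100% = stimulated no-compound controls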
# HEK293 Tl flux = alters thallium flux in parental HEK293 cells, Kir2.1 counter-screen; shares compounds with KCNQ2 enhance; FluxOR thallium flux fluorescence; 0% = unstimulated blank wells; FluxOR signal as % of negative control (100 = no effect), % at 10 µM; 2,300 tested, 19% active; AID 2105;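 active = dye signal at least 3 control SD above or below untreated wells in both duplicates, raw fluorescence within 3, either direction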;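 note: percent is based on the flux ratio of peak minus minimum fluorescence over baseline F0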
# CHO-K1 ctr = parental CHO-K1 activity in KCNQ2 potentiator counter-screen. parental CHO-K1 cells, FluxOR thallium flux fluorescence; zero = vehicle mean+3SD, 100% = vehicle-minus-blank window. shares compounds with KCNQ2 enhance. AID 2282. activity increase over 3SD of controls, % at 10 µM. 1,200 tested, 43% active;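 active = signal rise of at least 3 SD above the untreated control mean, in both duplicate wells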;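 note: counter screen of KCNQ2 potentiator hits so any rise reflects channel-independent effects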
# KCNQ1 sel pot = human KCNQ1 counter-target activity of KCNQ2 potentiators; activation over 3SD threshold, % at 10 µM; CHO KCNQ1 stable, FluxOR thallium flux fluorescence; beyond 3SD, as % of vehicle-control signal; 1,200 tested, 28% active; shares compounds with KCNQ2 enhance;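 active = fluorescence ratio rise of at least 3 SD of vehicle wells above their mean, in both replicate wells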;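 note: 0% = vehicle mean plus 3 SD and 100% = vehicle minus unstimulated blank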
# KCNQ2 pot conf = confirmation of rat KCNQ2 potassium channel potentiators. shares compounds with KCNQ2 enhance. CHO-KCNQ2 cells, FluxOR thallium flux fluorescence. potentiation, less the hit threshold, % at 10 µM. 1,200 tested, 68% active. AID 2287;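 active = fluorescence ratio rising 3 SD or more over the vehicle control mean in both replicates, plus primary screen hit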;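 note: peak minus minimum thallium fluorescence divided by baseline after K/Tl stimulus; 0% = vehicle mean plus 3 SD and 100% = vehicle minus unstimulated blank difference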
# Kir21 spec = tests whether KCNQ2 potentiators also affect mouse Kir2.1; shares compounds with KCNQ2 enhance; HEK293 Kir2.1, FluxOR thallium flux fluorescence; activity over 3SD threshold, % at 10 µM; 1,200 tested, 2% active; AID 2345;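 active = fluorescence ratio rise of at least 3 SD above the vehicle-control mean, seen in both replicates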;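 note: 0% = vehicle mean plus 3 SD and 100% = vehicle minus no-stimulus blank window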
# KCNQ2 W236L MoA = rat KCNQ2 W236L mutant potentiation by KCNQ2 potentiators; shares compounds with KCNQ2 enhance; CHO KCNQ2-W236L, automated patch clamp current; current increase over 3SD of negative controls (%), stronger effect = higher value, % at 25 µM; 940 tested, 10% active; AID 2558;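 active = current increase at least 3 SD of the untreated controls above them in both duplicate recordings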
# * = called active by the depositor; i = inactive; . = not tested or not shown. Sampled rows, rich in hits. Any-hit rate of the full collection: about 1.6%.
SMILES,KCNQ2 block,KCNQ2 enhance,Kir21 confirm,HEK293 Tl flux,others
COc1ccc(C(=O)NC(=S)Nc2ccccc2N2CCOCC2)cc1Br,i,.,.,.,
Cn1cnc([N+](=O)[O-])c1S(=O)(=O)c1ccc(Cl)cc1,i,.,70%*,68%*,
CCNCCC(=O)N1c2ccccc2Sc2ccc(C(F)(F)F)cc21,i,3.7,.,.,
COc1ccccc1C1=NOC(C)(c2nnc(Cc3ccccc3)o2)C1 (centres undefined),i,.,.,.,
COc1cccc(/C=C/C(=O)NCC2CCCCC2)c1,i,.,.,.,
COc1ccc(CCNCc2cc(C)n(-c3ccc(OC)cc3)c2C)cc1,i,.,.,.,
O=C(/C=C/c1ccc2c(c1)OCO2)NCCSCc1cccc(Cl)c1,i,.,.,.,
CC(CCCN(C)C)C(Cc1ccccc1)c1ccccc1 (centres undefined),i,.,48%*,i,
Cc1cccc(N2CCN(C(=S)NCCc3ccccc3)CC2)c1C,i,.,.,.,
CCOc1ccc(/C=C2\SC(=S)NC2=O)cc1OC,i,3.8,.,.,
CCc1nc2ccccc2c(C(=O)OCC(=O)C(C)(C)C)c1C,i,0.32,.,.,
COc1ccccc1C(=O)Nc1ccc(N2CCCCC2)cc1,i,.,.,.,
COc1ccccc1C(=O)Nc1nnc(-c2ccc(F)cc2)s1,i,.,.,.,
Cc1ccc(/C=C/C(=O)c2ccccc(=O)c2O)cc1C,i,6.1*,i,i,CHO-K1 ctr=-6;KCNQ1 sel pot=-23;KCNQ2 pot conf=0.8*;Kir21 spec=-33;KCNQ2 W236L MoA=i
O=C(O)c1ccc2[nH]c3c(c2c1)CCCC3,i,.,.,.,
COC(=O)C1=C(C)N=C2SCCC(=O)N2C1c1ccc(OC(=O)c2ccco2)cc1 (centres undefined),i,.,52%*,i,
CS(=O)(=O)N(Cc1ccco1)Cc1ccccc1Cl,i,.,.,.,
CCN(CC)c1ccc(/C=N/NC(=O)c2c(Cl)cnn2C)c(O)c1,i,1.2,.,.,
CC(O)CNCCCOc1cccc(Oc2ccccc2)c1 (centres undefined),i,2.4,14%*,i,
Cc1ccc(OCCOC(=O)Nc2ccccc2)cc1,i,1.1,.,.,
COc1cc(C(=O)N2CCN(C(=O)C3CC3)CC2)cc(OC)c1OC,i,.,.,.,
O=c1c2ccccc2nc(COc2ccccc2)n1/N=C/c1ccc(O)c(O)c1,i,.,.,.,
CC(CCc1ccccc1)NC(=O)CC(C)c1ccccc1 (centres undefined),i,.,56%*,i,
CCOC(=O)c1ccc(NCn2c(=O)oc3ccccc32)cc1,i,.,.,.,
CC(=O)CCSc1ncnc2sc(-c3ccccc3)cc12,i,.,.,.,
SMILES,KCNQ2 block,KCNQ2 enhance,Kir21 confirm,HEK293 Tl flux,others
CC(=O)c1cccc(NC(=O)c2ccccc2N(C)S(=O)(=O)c2ccc(C)cc2)c1,i,.,.,.,
Cc1c(C(=O)NCc2ccccc2)oc2ccc(S(=O)(=O)N3CCCC3)cc12,i,1.3,.,.,
COc1ccccc1NC(=O)CN(c1ccccc1F)S(C)(=O)=O,i,0.07,.,.,
O=C(Cn1ncc2c3ccccc3n(Cc3ccccc3)c2c1=O)N1CCN(c2ccccn2)CC1,i,7.5*,i,i,CHO-K1 ctr=-13;KCNQ1 sel pot=42*;KCNQ2 pot conf=20*;Kir21 spec=-35;KCNQ2 W236L MoA=i
CC1CCN(C(=O)CSc2ccc(-c3ccc(F)cc3)nn2)CC1,i,1.1,.,.,
CC1CC(C)C[N+](=C2C=C(N3CCCC3)CC(C)(C)C2)C1 (centres undefined),i,.,i,i,
CC1CCCC(C)N1CCNC(=O)Cn1nc(-c2ccccc2)ccc1=O (centres undefined),i,.,.,.,
CCNC(=S)N/N=C1\C(=O)c2cccc3cccc1c23,i,1.7,.,.,
CC[n+]1c(/C=C/c2ccc(N(C)C)cc2)ccc2ccccc21,-9.3*,-9.3,i,i,
O=[N+]([O-])c1cc([N+](=O)[O-])c2cccnc2c1Oc1ccccc1O,i,.,62%*,65%*,
COc1cc(CC(=O)NC2CCCc3ccccc32)cc(OC)c1OC (centres undefined),i,0.39,.,.,
COc1ccccc1/C=N/NC(=O)CC(=O)NCCc1ccccc1,i,.,.,.,
CCN(Cc1ccc(C#CCCO)cc1)CC1CCCN(CCc2cccc(F)c2)C1 (centres undefined),i,.,53%*,i,
CC(C)c1ccc2nc(NC(=O)C3CC3)sc2c1,i,5.6*,i,68%*,CHO-K1 ctr=21*;KCNQ1 sel pot=-8;KCNQ2 pot conf=28*;Kir21 spec=-32;KCNQ2 W236L MoA=27%*
O=C1CCC(=O)N1c1ccc(NC2CCN(Cc3ccccc3)CC2)c([N+](=O)[O-])c1,i,.,.,.,
CC(C)CC(=O)NC(=S)Nc1nc(-c2cccc3ccccc23)cs1,i,8.4*,i,i,CHO-K1 ctr=3.5*;KCNQ1 sel pot=9.8*;KCNQ2 pot conf=-11;Kir21 spec=-20
O=C(O)c1ccc(Cl)c(S(=O)(=O)NCc2cccnc2)c1,i,0.01,.,.,
O=C1NC2(CCN(Cc3ccccc3)CC2)Oc2ccccc21,i,.,.,.,
Cc1ccc(/C(O)=C2\C(=O)C(=O)N(CCc3c[nH]c4ccccc34)C2c2cccnc2)cc1 (centres undefined),i,.,.,.,
COc1cc(/C=C2/SC(=S)NC2=O)ccc1OS(=O)(=O)c1ccc(C)cc1,i,40*,i,i,CHO-K1 ctr=0.8*;KCNQ1 sel pot=-20;KCNQ2 pot conf=-23;Kir21 spec=-50;KCNQ2 W236L MoA=i
CC(C)CC(=O)/C(=C/c1ccc(N(C)C)cc1)n1cncn1,i,1.2,.,.,
C[C@]1(C(=O)O)C=C[C@@H](Cc2ccccc2)N1C(=O)c1ccccc1,i,0.89,.,.,
O=[N+]([O-])c1ccc(Cl)c(/C=N/N2CCN(Cc3ccccc3)CC2)c1,i,.,.,.,
O=C(NCc1cccnc1)c1cc2nc(-c3ccc4c(c3)OCO4)cc(C(F)(F)F)n2n1,i,0.51,.,.,
COc1ccc(/C=C/C(=O)c2ccc(O)cc2)cc1COc1ccc(F)cc1,i,.,.,.,
O=C(Oc1cccc(OC(=O)c2ccco2)c1)c1ccco1,i,0.44,51%*,i,
COCCn1c(=S)[nH]c2sc3c(c2c1=O)CCC(C)C3 (centres undefined),i,16*,i,i,CHO-K1 ctr=0;KCNQ1 sel pot=3.6*;KCNQ2 pot conf=71*;Kir21 spec=11*;KCNQ2 W236L MoA=i
